Bioassay records as filed in PubChem BioAssay.
Only a sample is shown.
aSyn UTR act = Activators working through SNCA 5'UTR binding (MLPCN); AID 1814; alpha-synuclein 5'UTR reporter, activators screen; activity score, % (tested at 7.5 µM), hits read low; hit rate 7.1% among 300,000; in the data active = activity score below about -60%
An asterisk follows results filed as active.

SMILES | aSyn UTR act
Cc1cccc(NC(=O)C2COc3ccccc3O2)n1 (centres undefined) | -71*
Cc1cccc2sc(NNC(=O)c3ccc(S(=O)(=O)N4CCCC(C)C4)cc3)nc12 (centres undefined) | 78
O=C(/C=C/Nc1cccc([N+](=O)[O-])c1)c1ccco1 | -283*
C(=C\c1cccc2ccccc12)/c1nnc(-c2cccs2)o1 | -69*
CN(C(=O)COC(=O)c1c2c(nc3ccccc13)/C(=C/c1cccc([N+](=O)[O-])c1)CCC2)C1CCS(=O)(=O)C1 (centres undefined) | 72
COc1ccc(C(=O)CSc2nccn2C)c(OC)c1 | -80*
COc1cccc(C(=O)Nc2ccc3c(c2)C(=O)c2ccccc2C3=O)c1 | -164*
COc1cc(/C=N/NC(=O)Nc2cccc3nsnc23)cc(OC)c1OC | -89*
S=C(NN=C(C1CC1)C1CC1)Nc1ccccc1 | -63*
Cc1cccc(NCCC(=O)c2ccc(Br)cc2)c1 | -94*
O=[N+]([O-])c1cc(C(F)(F)F)ccc1Sc1ccc2ccccc2n1 | -75*
CC(=O)c1cnc2cc(-c3ccccc3)nn2c1C | -167*
Cc1ccc(Nc2ncnc3ccccc23)cc1 | -114*
COc1ccc(OC)c(C2C3=C(COC3=O)Nc3cc4c(cc32)OCO4)c1 (centres undefined) | 89
COC(=O)c1cn[nH]c1NC(=S)Nc1ccc(Cl)c(Cl)c1 | -101*
C/C(=N/NC(=O)c1ccccn1)c1ccncc1 | -116*
Cc1ccc(-n2nc(C)c(NC(=O)CCl)c2C)cc1 | -146*
CC(C)c1ccc(/C=N/NC(=O)c2c(Cl)cnn2C)cc1 | -142*
COCC(C)N=C1NN=C(c2c[nH]c3ccccc23)CS1 (centres undefined) | -66*
C/C(=N\NC(=O)c1ccc(CSc2nncn2C)cc1)c1cccs1 | -62*
Nc1cccc2c1C(=O)N(C(=O)/C=C/c1cccc(Br)c1)C2=O | -160*
COc1ccc(Nc2nccc3c2ncn3C)cc1 | 21
COc1ccc(-c2nc(SC)n(S(=O)(=O)c3ccccc3)n2)cc1 | -120*
CN(/N=C/c1cc(Br)cc(Br)c1O)c1cccc(C(F)(F)F)n1 | 70
CCN1/C(=C\C=C2\C(=O)N(C)C(=S)N2C)Sc2ccccc21 | -81*
SMILES | aSyn UTR act
Cn1c(CNc2ccccc2)nc2ccccc21 | -113*
O=C(Nc1cccc2cccnc12)c1cc(F)c(F)cc1Cl | -74*
Cc1cc(NC(=O)c2cc(-c3ccco3)on2)nn1Cc1ccc(Cl)cc1 | -71*
O=C(Nc1ccc(-c2noc(-c3cccs3)n2)cc1)c1cccnc1 | -94*
Cc1cnc(C(=O)Nc2nccs2)cn1 | -81*
Cc1nnc(SCC(=O)c2cc(C)n(-c3ccc4c(c3)OCO4)c2C)s1 | -151*
Clc1nc(-c2ccccc2)ncc1Oc1ccccc1 | -64*
CCCCc1ccc(NC(=O)Nc2cccnc2)cc1 | -102*
Cc1cc(NC(=O)COc2ccccc2)ccc1Cl | -96*
CC(/C=N/NC(=O)c1cccc(F)c1)=C\c1ccccc1 | -254*
O=C(Nc1ccc2[nH]ncc2c1)c1ccc(F)cc1 | -90*
CC(=O)Oc1ccc(C(=O)Nc2nnc(C)s2)cc1 | -63*
Cc1ccc(C(=O)O/N=C/c2c(N3CCOCC3)n(C)c3ccccc23)cc1 | 77
COC(=O)Cc1csc(Nc2ccc(Cl)cc2)n1 | -68*
CCOc1ccc(NC(=O)c2ccccc2-c2ccccc2C(=O)O)cc1 | -63*
Fc1ccc(-c2nnc(Cc3ccc(Cl)cc3)o2)cc1 | -86*
COc1ccc(NC(=O)CCOc2ccccc2)cc1 | -126*
COc1ccc(-n2nc3cc(C)c(NC(=O)c4cccnc4)cc3n2)cc1 | -83*
CSc1ccccc1C(=O)Nc1ccc2c(c1)CCC2 | -135*
Cc1cccc(C(=O)Nc2nnc(-c3ccc(C(C)(C)C)cc3)s2)c1 | -102*
CCc1ccc(Nc2cc(=O)n(C3CCCCC3)c(=O)[nH]2)cc1 | -79*
CCOC(=O)c1oc2nc3c(cc2c1N)CCCC3 | -107*
COc1ccc2c(C(=O)CN3CCC(C)CC3)c[nH]c2c1 | -76*
CCCN(CCC)c1ncnc2c1cnn2-c1ccc(OC)cc1 | -77*
COc1cccc2sc(/N=C/N(C)C)nc12 | -81*
SMILES | aSyn UTR act
COc1ccc(NC(=O)C(=O)NCC2CCCN2S(=O)(=O)c2ccc(C)cc2)cc1 (centres undefined) | 91
Cc1ccc(NC(=O)/C=C/c2ccc3c(c2)OCO3)nc1 | -109*
COc1ccc(-c2cc3ncc(C(C)=O)c(C)n3n2)cc1 | -137*
CCCOc1ccc(C(=O)Nc2ccc(C)cc2[N+](=O)[O-])cc1 | -72*
CCOc1ccc2nc(NC(=O)Cn3[nH]c(=O)c4ccccc4c3=O)sc2c1 | -105*
O=[N+]([O-])c1cc(-c2ccc(/C=N/c3nc4ccccn4c3-c3ccco3)o2)ccc1Cl | -74*
Cc1ccnc(NC(=O)c2ccc([N+](=O)[O-])s2)c1 | -238*
CCC(C)NC(=O)c1ccc2c(Cl)c3c(nc2c1)CCC3 (centres undefined) | -164*
CC(=O)Nc1nc(-c2ccccc2)ns1 | -108*
COc1ccccc1OCc1cc(-c2ccccc2)no1 | -224*
CC(C)(C)NC(=S)NNC(=O)c1cccc(Br)c1 | -121*
COc1ccc(-c2nn(-c3ccccc3)cc2C#N)cc1 | -126*
COCCn1c(C)cc(C(=O)CSc2nc3ccccc3c(=O)n2Cc2ccco2)c1C | -176*
COC(=O)c1sccc1-c1ccc(/C=N/OC(=O)c2ccccc2)o1 | -69*
Cc1ccc(/C=C/c2nnc(-c3ccc(C)cc3)o2)cc1 | -69*
O=C(NCCOc1ccccc1)C1CCCCC1 | -89*
COCc1cc(C)nc(Nc2ccc(C)c(C)c2)c1C#N | -71*
Cc1ccc2nc(-c3ccc(-c4cccc(Cl)c4)cc3)c(NCc3ccccc3)n2c1 | -68*
Clc1nc2ccccc2cc1-c1nnn(-c2ccccc2Br)n1 | -128*
CNC(=S)N/N=C/c1ccc(N(C)C)cc1 | -89*
COc1ccc(CNC(=O)c2ccc(C(C)(C)C)cc2)cc1 | -126*
CCOc1ccc(NC(=O)CN(C)c2ccc(S(=O)(=O)N(C(C)C)C(C)C)cn2)cc1OCC | 61
O=C(Nc1ccccc1)Nc1ccc2ocnc2c1 | -117*
O=C(c1ccccc1)c1nc[nH]c1C(=O)Nc1ccccc1 | -91*
Cc1cccc(NC(=O)c2cc(-c3cc(C)cc(C)c3O)n[nH]2)c1 | -67*
SMILES | aSyn UTR act
CCOC(=O)C/C(=N\Nc1ncnc2ccccc12)c1ccccc1 | -139*
O=C(Nc1cccc(Cl)c1)NC1CCCCC1 | -121*
Cc1ccc(-c2cc(C(=O)N3CCCC3)no2)cc1 | 53
COc1ccc(C2=Nn3c(nnc3-c3ccccc3OC)SC2)cc1OC | 107
CC(C)(C)c1ccc(C(=O)Nc2ccccc2Cl)cc1 | -88*
O=C(Cc1ccccc1F)Nc1nc(-c2cccs2)cs1 | -78*
COc1ccc(NC(=O)/C(C#N)=C\c2ccc(Br)o2)cc1 | -114*
Fc1ccccc1/C=N/Nc1ncnc2nc[nH]c12 | -62*
Cc1c(C)n(C)c2ccc(C(=O)NCCc3ccco3)cc12 | -74*
Cc1cc(C)n(-c2nc(N(c3ccccc3)c3ccccc3)nc(-n3nc(C)cc3C)n2)n1 | 57
CN(C)c1ccc(/C=C/C(=O)c2cc(Cl)ccc2O)cc1 | -96*
Cc1ccc(NC(=O)C2COc3ccccc3O2)cc1C (centres undefined) | -171*
CCC(C)NC(=O)Nc1ccc(Br)cc1 (centres undefined) | -73*
CCn1c(SCc2ccc(OC)cc2)nnc1-c1ccncc1 | -106*
